These results are taken from PubChem BioAssay (NCATS).

Records with an inconclusive call do not appear. Where a call stands in place of a potency, no number is given. Active and inactive are the calls of the source. Calls follow the shape of the dose curve; as a rule, active = well fitted inhibition curve with a large enough effect; inconclusive = small, poorly fitted or top-dose-only effect; inactive = no such curve, though single readings can be large or run the other way.

Sequence of Muscarinic acetylcholine receptor M1 (Rattus norvegicus) (P08482 whole entry, looked up): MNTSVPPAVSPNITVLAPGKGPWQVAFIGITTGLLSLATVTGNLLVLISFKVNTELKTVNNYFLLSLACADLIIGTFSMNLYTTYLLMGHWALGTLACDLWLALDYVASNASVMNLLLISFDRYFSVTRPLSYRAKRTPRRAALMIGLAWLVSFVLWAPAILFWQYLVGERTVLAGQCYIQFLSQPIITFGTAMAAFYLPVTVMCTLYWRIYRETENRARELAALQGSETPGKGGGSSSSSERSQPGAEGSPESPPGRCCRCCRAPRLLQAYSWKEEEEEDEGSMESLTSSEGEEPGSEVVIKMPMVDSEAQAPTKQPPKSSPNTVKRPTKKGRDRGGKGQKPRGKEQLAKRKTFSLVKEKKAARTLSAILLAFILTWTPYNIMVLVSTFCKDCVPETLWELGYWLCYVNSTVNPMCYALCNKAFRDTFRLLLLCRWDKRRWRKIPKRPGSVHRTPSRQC

This experiment has as its target Muscarinic acetylcholine receptor M1 (Rattus norvegicus) (UniProt P08482). The experiment can be described thus: qHTS Assay for Antagonists of Acetylcholine Muscarinic M1 Receptor: Measurement of IP-One Response (AID 944). Also: nearly all actives have a fitted effect of over 75% in size. As to conditions: CHO-M1 cells, IP-One HTRF, antagonist mode; series mostly up to 46.1 µM. The text has this:
NIH Molecular Libraries Screening Centers Network [MLSCN]
NIH Chemical Genomics Center [NCGC]
Acetylcholine muscarinic M1 receptor is a G-protein coupled receptor (GPCR) coupling to the Gq G protein. It is mainly expressed in brain and functionally related to the learning and memory processes. The agonists of this receptor have the potential for the treatment of Alzheimer's disease and cognitive impairments associated with Schizophrenia.
Upon an activation of the M1 receptor, phosholipase C (PLC) is activated to produce inositol 1,4,5-trisphosphate (IP3) and diacyl glycerol (DAG). The IP3 is very rapidly hydrolyzed to IP2, IP1 and then inositol by a series of enzymes and Ca2+ is quickly pumped back into ER by the calcium pump on the ER membrane, which effectively switches off the IP3 and Ca2+ signaling. For compound screen, the changes in intracellular free Ca2+ concentration can be measured by the fluorescence calcium dye such as Fura-2, Fluo-3 and Fluo-4 with a fluorescence kinetic plate reader. IP1 or total IPs including IP1, IP2 and IP3 are usually measured as an alternative method for assessing the function of Gq-coupled GPCRs. We have applied a time-resolved fluorescence based (TR-FRET) IP1 assay in which an IP1 specific antibody is used to detect the labeled IP1 tracer. When the cell lysate contains the elevated IP1, the TR-FRET between the labeled antibody and IP1 tracer is disrupted resulting in a reduction in the total signal. Since the TR-FRET is used, a homogenous assay with out cell wash and medium change is possible which also can be miniaturized into the high density format for HTS.
We have obtained a M1-CHO cell line transfected with rat acetylcholine M1 receptor and optimized this IP-One assay with this cell line for compound screening as a counter-screen assay for other Gq-coupled GPCRs.
NCGC Assay Protocol Summary:
The CHO-M1 (CHO-M1) cell line transfected with the rat acetylcholine muscarinic M1 receptor was obtained from American Type Culture Collection (ATCC). The cells were maintained in call culture flasks with F12 Kaighn's media (Invitrogen) supplemented with 10 % FBS, 100 units/ml penicillin, 100 ug/ml streptomycin and 250 ug/ml geneticin (Invitrogen) at 37C, 5 % CO2 in a humidified atmosphere. At 90-95 % confluence, the cells were then detached in 15 ml 0.25 % trypsin by 3 minutes incubation at 37C and centrifuged at 1000 RPM to remove the trypsin solution. The resulting cell pellet was resuspended in the cell freezing media containing 10 % DMSO (Invitrogen) at a density of 4 x 10^7 cells/ml. The aliquots of cells at 0.5 - 1 ml per vial were frozen down slowly at 1 degree C/min using a Cryo 1 degree C freezing container in the presence of isopropanol (Nalgene Nunc, Rochster, NY) overnight in a -80C freezer. The frozen cells were then transferred to liquid nitrogen for the storage up to one year.
The resuspended frozen cells were plated at 3 ul/well with 2000 cells in the black, tissue culture treated, clear bottom 1536-well plates. The cells were cultured at 37C, 5 % CO2 for overnight to allow the cells recovering from the frozen state. 20 nl/well of compound in DMSO solution was added to the assay plate and incubated for 10 min. Carbachol was prepared in stimulation buffer (10mM Hepes, 1mM CaCl2, 0.5 mM MgCl2, 4.2 mM KCl, 146 mM NaCl, 5.5 mM glucose 50mM LiCl 50mM pH7.4) which was added to the assay plate at 1 ul/well. After an incubation with carbachol at 37C, 5 % CO2 for 30 min, all the wells in the assay plate were added with 1 ul/well of d2 conjugated IP1 (d2-IP1) and 1 ul/well of Eu+ cryptate conjugated anti-IP1 antibody (Eu+-Ab), both from the IP-One kit (Cisbio USA., Inc.). After 10 min incubation at the room temperature, the assay plates were measured in the HTRF detection mode in ViewLux plate reader (Ex=337 nm. Em(1)=620 and Em(2)=665 nm)
1536-well assay protocol:
(1) 4 ul/well containing 2000 M1-CHO cells in 1536 tissue culture treated white plate
(3) Add 23 nl compound diluted in DMSO
[…]
In general terms: qHTS replaces the single test concentration by a dilution series.
`O=C(O)c1cc(=O)cc(C(=O)O)[nH]1`: the Potency entry is “inactive”.
As to `O=c1[nH]c(=O)c2nc3ccccc3nc2[nH]1`, the Potency result is “inactive”.
As to `COC(=O)[C@H](NC(=O)c1cc(-c2ccccc2)nc2ccccc12)c1ccccc1`, the Potency result was “inactive”.
As for `COc1cc(CC(=O)O)ccc1O`, the entry is “inactive”; as for `N[C@@H](Cc1c[nH]c2ccccc12)C(=O)O`, “inactive”.
In the case of `NC(N)=NC(N)=Nc1ccccc1` it was “inactive”; in that of `O=c1[nH]c2cc(Cl)ccc2c(O)c1-c1ccc(Oc2ccccc2)cc1`, “inactive”.
Consider `O=c1[nH]ccc2c(O)cccc12`, for which the Potency result was “inactive”.
In the case of `CSC(=N)N` it was “inactive”.
For the compound `Cn1c(=O)c2[nH]c(C3CCCC3)nc2n(C)c1=O`, the Potency entry is “inactive”.
As to `O=C(O)C1=CC(=C(c2ccc(O)c(C(=O)O)c2)c2ccc(O)c(C(=O)O)c2)C=CC1=O`, the Potency result is “inactive”.
As for `Cc1nc(N=Nc2ccc(C(=O)O)cc2)c(COP(=O)(O)O)c(C=O)c1O`, the entry is “inactive”.
With `CCCCCCCCCCCCCCSCC(=O)O`, the Potency entry is “inactive”.
As for `NCCNS(=O)(=O)c1cccc2c(Cl)cccc12`, the entry is “inactive”; as for `Nc1ncnc2c1c(-c1ccc(Oc3ccccc3)cc1)cn2C1CCCC1`, “inactive”.
As for `Nc1ncnc2c1ncn2C1CCCC1`, the entry is “inactive”.
Consider `NC/C=C\C(=O)O`, for which the Potency entry is “inactive”.
Take `COCc1nc2c([nH]1)c(=O)n(C)c(=O)n2CC(C)C`: the Potency entry was “inactive”.
Turning to `O=c1onc2n1-c1cc(Br)ccc1OC2`, the Potency result is “inactive”.
As for `O=C(O)C1CCNCC1`, the entry is “inactive”.
In the case of `CCCCCCC/C=C\CCCCCCCCC(=O)O` it was “inactive”.
In the case of `CCCn1c(=O)c2[nH]c(C3CCCC3)nc2n(CCC)c1=O`, the Potency entry is “inactive”.
`Cc1nc2c(OCc3ccccc3)cccn2c1CC#N`: the Potency entry was “inactive”.
`N#CC(C#N)=C(N)/C(C#N)=C/c1ccc(O)cc1`: the Potency result was “inactive”.
As for `O=S(=O)(c1cccc2c(Cl)cccc12)N1CCCNCC1`, the entry is “inactive”; as for `N[C@H](C(=O)O)[C@H](O)C(=O)O`, “inactive”; as for `O=C(O)C1=CCCN(CCON=C(c2ccccc2)c2ccccc2)C1`, “inactive”.
In the case of `O=C(O)C1=CCCNC1` it was “inactive”.
In the case of `Nc1ccc(-c2nc3ccc(-c4nc5ccc(N)cc5[nH]4)cc3[nH]2)cc1` it was “inactive”; in that of `COc1cc2c(CCNC(C)=O)c[nH]c2cc1O`, “inactive”.
As to `Cc1nc(N=Nc2ccc(S(=O)(=O)O)cc2S(=O)(=O)O)c(COP(=O)(O)O)c(C=O)c1O`, the Potency entry is “inactive”.
In the case of `Cc1nc(N=Nc2cc(S(=O)(=O)O)c3cc([N+](=O)[O-])cc(S(=O)(=O)O)c3c2)c(COP(=O)(O)O)c(C=O)c1O`, the Potency entry was “inactive”.
In the case of `O=c1oc(Cl)c(Cl)c2ccccc12` it was “inactive”; in that of `CN[C@H](CC(=O)O)C(=O)O`, “inactive”.
As for `CCN1C(=O)C=CC1=O`, the entry is “inactive”.
As for `CC(C)(CO)Cc1cc(C(C)(C)C)c(O)c(C(C)(C)C)c1`, the entry is “inactive”; as for `Nn1nnc2ccccc21`, “inactive”; as for `N#Cc1cc2nc(O)c(O)nc2cc1[N+](=O)[O-]`, “inactive”.
In the case of `COc1cc(CNC(=O)CCCCCCC(C)C)ccc1O`, the Potency result is “inactive”.
Take `CCSC(=N)N`: the Potency entry is “inactive”.
